Source: PubChem BioAssay
This is a sample that favours compounds with a hit; in the whole collection about 2.4% have one here.
Pol iota inh: blocks human DNA polymerase iota activity; Q9UNA4; Pol iota fluorescent replication assay, 10 min; Potency, µM (series often up to 115 µM), for inactives: at the top dose activity, negative = inhibition, usual class: inhibitors; actives 1% (n = 390,000)
Target sequence (Q9UNA4 whole entry, looked up): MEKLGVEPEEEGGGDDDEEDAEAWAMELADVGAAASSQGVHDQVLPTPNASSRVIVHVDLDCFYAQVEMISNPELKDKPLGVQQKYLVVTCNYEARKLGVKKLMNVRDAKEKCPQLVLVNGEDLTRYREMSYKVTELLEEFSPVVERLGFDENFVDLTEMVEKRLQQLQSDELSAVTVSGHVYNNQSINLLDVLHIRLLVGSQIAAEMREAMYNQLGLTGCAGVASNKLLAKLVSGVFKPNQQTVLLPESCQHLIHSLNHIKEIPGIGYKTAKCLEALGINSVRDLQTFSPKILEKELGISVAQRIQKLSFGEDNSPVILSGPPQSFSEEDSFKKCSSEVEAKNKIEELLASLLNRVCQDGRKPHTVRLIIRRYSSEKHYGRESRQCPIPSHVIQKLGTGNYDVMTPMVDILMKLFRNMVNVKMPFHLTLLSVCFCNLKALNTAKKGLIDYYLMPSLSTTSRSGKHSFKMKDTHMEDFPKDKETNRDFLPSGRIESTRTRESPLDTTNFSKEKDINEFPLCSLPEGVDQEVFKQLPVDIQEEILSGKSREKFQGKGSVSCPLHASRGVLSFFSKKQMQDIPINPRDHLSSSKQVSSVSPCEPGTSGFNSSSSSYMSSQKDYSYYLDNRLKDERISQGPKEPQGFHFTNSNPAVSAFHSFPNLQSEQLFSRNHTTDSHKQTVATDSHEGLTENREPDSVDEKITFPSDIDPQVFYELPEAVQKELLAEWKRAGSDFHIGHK
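Pol iota at 10 nM preincubated 15 min with compounds at room temperature; reaction started with fluorescent substrate, 50 nM final. Fluorescence read kinetically at 0 and 10 min; buffer-only wells as negative control.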
Pol beta inh: DNA polymerase beta (human) inhibition; P06746; Pol beta primer extension/strand displacement, fluorescence kinetic; Potency, µM (series often up to 114 µM), for inactives: at the highest dose activity change, negative = inhibition, actives largely listed as inhibitors; actives 1.3% (n = 340,000); also: % is scaled to controls: 0 for no effect and ±100 for the full control effect
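Pol beta (10 nM) was preincubated with compound for 15 min at room temperature. The reaction was then started with 50 nM substrate and read immediately and after a further 10 min at room temperature.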
APEX1 inh: blocks human APE1 abasic DNA cleavage. Potency, µM (titrated, usually from 65.8 µM), inactives show at the top dose activity change, negative = inhibition, actives largely listed as inhibitors. P27695. recombinant APE1, TAMRA/BHQ-2 abasic DNA cleavage fluorescence. actives 0.35% (n = 350,000);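 also: plate controls were vehicle for no effect and reference inhibitor for full effect; nearly all actives have a fitted effect of over 55% in size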
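Kinetic fluorescence read (525 ex/598 em nm, three reads 60 s apart) of AP-site incision; signal = third minus first read. Enzyme 0.75 nM, dual-labelled THF duplex 50 nM, compound preincubation 15 min RT.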
GLS inh: glutaminase GLS (human) inhibition; GLS enzymatic activity, qHTS titration; Potency, µM (series often up to 45.5 µM), inactives show at the highest dose activity change, negative = inhibition, usual class: inhibitors; actives 0.21% (n = 410,000); also: % is scaled to controls: 0 for no effect and ±100 for the full control effect
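Enzyme dispensed in phosphate buffer (45 mM, pH 8.2, 0.02% Tween-20), compounds pinned in, then 1 mM L-glutamine solution and the glutamate oxidase–HRP–Amplex Red mix added; fluorescence read immediately and again after 30 min at room temperature.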
Pol eta inh: DNA polymerase eta (human) inhibition. Q9Y253. recombinant Pol eta, fluorescent DNA replication assay. Potency, µM (titrated, usually from 114 µM), without a hit: top-dose activity change, negative = inhibition, usual class: inhibitors. actives 1.2% (n = 390,000). AID 588591; also: % is scaled to controls: 0 for no effect and ±100 for the full control effect
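Pol eta (10 nM) was preincubated with compounds for 15 min at room temperature, after which fluorescent replication substrate (50 nM final) was added to start the reaction. Fluorescence was read kinetically at 0 and 10 min.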
POLK inh: blocks human DNA polymerase kappa activity; purified Pol kappa, fluorescent DNA synthesis assay, 10 min; AID 588579; Q9UBT6; actives 0.53% (n = 400,000); Potency, µM (top dose mostly 107 µM), for inactives: at the highest dose activity, negative = inhibition, hits mostly inhibitors; also: % is scaled to controls: 0 for no effect and ±100 for the full control effect
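50 nM final substrate added after 15 min RT preincubation of 10 nM Pol kappa with compound; fluorescence read at 0 and 10 min.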
Active calls of the source: *; ? = inconclusive; . = not tested or not shown; [ ] = dose if it differs, or a comment. Calls follow the shape of the dose curve; as a rule, active = well fitted curve in the direction sought with a large enough effect; inconclusive = small, poorly fitted or top-dose-only effect, or another doubt; inactive = no such curve, though single readings can be large; an effect the other way counts as inactive or inconclusive. Potency is read from the fitted curve at half-maximal effect.

SMILES	Pol iota inh	Pol beta inh	APEX1 inh	GLS inh	Pol eta inh	POLK inh
CCCSc1oc(-c2ccco2)nc1S(=O)(=O)c1ccc(Cl)cc1	?	-19%	.	-9%	-5%	-18%
COC(=O)c1c(NC(=O)c2ccccc2)sc(C(N)=O)c1C	89µM*	14%	4%	4%	-16%	-6%
O=C(CSc1nnc(-c2ccncc2)n1-c1ccccc1)Nc1ccc(C(=O)O)cc1	7%	9%	38%	-1%	-3%	-10%
COc1cccc(/C=N/n2c(C3CCCCC3)n[nH]c2=S)c1O	18%	86%	4%	7.9µM*	-14%	-5%
CCCCNC(=S)N/N=C/c1cccc(OCC)c1O	26%	-1%	0%	8.9µM*	-2%	-10%
CN(C)c1ccc(C(=O)c2ccccc2C(=O)O)c(O)c1	15%	1%	5%	23%	-11%	-7%
Cc1ccccc1-c1nnc(SCC(=O)Nc2ccc(Cl)cc2)n1N	12%	1%	1%	-3%	-4%	-10%
CCCCCCCCCC(=O)O	19%	.	24%	13%	-8%	11%
COCCOC(=O)c1c(C)oc2ccc(NS(=O)(=O)c3ccc(C(=O)O)cc3)cc12	-17%	35µM*	-10%	-10%	11µM*	-22%
C=CC#CC[N+]1(CC#Cc2ccccc2)CCOCC1	?	4%	2%	-23%	35µM*	?
CCN(c1ccc(C)cc1C)S(=O)(=O)c1nnc(NC(=O)c2ccc(F)cc2)s1	?	18µM*	.	4%	-10%	-28%
O=Cc1ccc(N2CCN(S(=O)(=O)c3ccc4c(c3)CC(=O)N4)CC2)cc1	.	.	.	-7%	.	.
COc1ccc2oc(-c3cccc(NC(=O)c4sc5c([N+](=O)[O-])cccc5c4Cl)c3)nc2c1	?	33%	.	-14%	-8%	-5%
CCOc1cc(C#N)c(NC(=O)c2ccc(OC)c(S(=O)(=O)N3CCCCC3)c2)cc1OCC	-14%	29%	.	6%	.	-10%
N#CCSc1nc2ccccc2c(=O)n1CCCC(=O)NCc1ccco1	161%	-3%	9%	4%	3%	-10%
O=C(N/N=C/C=C/c1ccco1)c1cccnc1	32µM*	-1%	-2%	-13%	?	-42%
CCC(C)(C)n1nnnc1C(c1ccc(C)cc1)N1CCN(Cc2cccnc2)CC1 (stereo unspecified)	22%	7%	2%	-2%	-13%	-4%
CCC(=O)OC1(C)C(=O)C=C2C=C(c3ccc(C#N)cc3)OC=C2C1=O (stereo unspecified)	20µM*	.	15%	14%	45µM*	?
CC(=O)Nc1ccc(NC(=O)CSc2cn(CC(=O)N3CCOCC3)c3ccccc23)cc1	0%	100µM*	-22%	-4%	-5%	1%
CC(C)(C)OC(=O)C[C@H]1C/C=C\C[C@H](CC(=O)N[C@@H](CO)Cc2ccccc2)C(=O)N[C@H](C(C)(C)C)COC1=O	10%	.	13µM*	-6%	-12%	-1%
COc1ccc(C2/C=C\CN(C(=O)c3ccc(C)cc3)CC(=O)N2Cc2ccc(F)cc2)cc1 (stereo unspecified)	8%	-19%	-3%	8%	-15%	12%
CCCN(C(=O)Cc1c(C(=O)O)[nH]c2ccc(Cl)cc12)c1ccc(OCC)cc1	-28%	50µM*	.	2%	-5%	-7%
CC1CCN(CCCNC(=O)c2cc3c(s2)-c2ccccc2OC3)CC1	3%	-19%	-1%	-3%	-16%	13%
CCC(C(=O)Nc1cc(OC)ccc1OC)n1nc(-c2ccccc2)c2c(c1=O)CCCC2 (stereo unspecified)	-1%	-21%	.	0%	-15%	-16%
Cc1cc(/C=N/NC(=O)C(O)(c2ccccc2)c2ccccc2)c(C)n1-c1ccc(C(=O)O)cc1	?	?	?	28%	79µM*	-22%
SMILES	Pol iota inh	Pol beta inh	APEX1 inh	GLS inh	Pol eta inh	POLK inh
O=C1CSC(=S)N1/N=C/c1c(F)cccc1F	?	10%	35%	38%	-18%	-12%
COc1cc(/C=C2\SC(=O)N(c3ccccc3Cl)C2=O)cc([N+](=O)[O-])c1O	?	89µM*	-5%	27%	56µM*	-12%
CCCCCCNC(=O)N[C@@H](C(=O)NCCC[C@H]1CN2C(=NC[C@@H]2Cc2ccccc2)N1CCc1cccc(OC)c1)C(C)C	25µM*	12%	1%	-7%	-2%	-7%
CN=c1scc(C)n1/N=C/c1ccc(O)cc1	-9%	16%	?	23%	-19%	-10%
NC(N)=N/N=C/c1ccc(OCc2ccccc2)c(OCc2ccccc2)c1	37%	79µM*	6%	-14%	-22%	-15%
Cc1onc(-c2c(Cl)cccc2Cl)c1C(=O)NC1C(=O)N2C1SC(C)(C)C2C(=O)O (stereo unspecified)	-7%	13%	?	13µM*	-6%	?
CCn1c(CC(=O)Nc2ccc(C)cc2)nnc1SCC(=O)N1CCN(c2ccccc2)CC1	4%	3%	1%	14%	-4%	3%
COc1ccc2nc(N3C(=O)C(O)=C(C(=O)c4ccco4)C3c3ccccc3OC)sc2c1 (stereo unspecified)	10%	7%	16%	?	-5%	-18%
O=C(N/N=C\c1ccc([N+](=O)[O-])o1)c1ccc(O)cc1	.	.	.	4%[20 µM]	.	?
CCN(CC(=O)NCc1cccs1)C(=O)c1ccc(S(=O)(=O)N(C)c2ccccc2)cc1	39%	.	-10%	-2%	-7%	-13%
COC(=O)c1cc(=O)n2c(-c3ccccc3)csc2n1	10%	-1%	2%	6%	-1%	-6%
CCOC(=O)c1cc(-c2ccc(/C=N\n3cnnc3)o2)ccc1Cl	0%	-23%	22%	6%	-15%	-9%
COc1ccc(NC(=O)Cn2nc(C)c3c(C)n(-c4ccccc4)nc3c2=O)cc1OC	?	50µM*	.	-16%	?	-6%
NC(=O)c1c(NC(=O)CN2CCN(S(=O)(=O)c3ccccc3)CC2)sc2c1CCC2	13µM*	.	1%	1%	?	?
CCCc1cc(=O)oc2c(CN3CCCC3)c(O)ccc12	14%	20%	-2%	-1%	-5%	-1%
C#CCNC(=O)C1=C[C@H](c2ccc3c(c2)OCO3)C[C@H](OCc2ccc(CO)cc2)O1	34%	1%	-6%	2%	-7%	10%
CCc1ccc(C(=O)c2cn(CC(=O)Nc3ccc(Cl)cc3)c3cc4c(cc3c2=O)OCO4)cc1	32%	22%	.	-12%	-14%	0%
